Compound activity: PubChem BioAssay, National Center for Advancing Translational Sciences (NCATS)
12-LOX inh: inhibitors of human 12S-lipoxygenase ALOX12; purified 12hLO, xylenol orange hydroperoxide absorbance; Potency, µM (highest dose often 108 µM), for the others: top-dose activity change, negative = inhibition, hits mostly inhibitors; AID 1671190; 580,000 tested, 1.1% active; note: % is set by controls: 0 for no effect and ±100 for the full control effect
Target sequence (P18054 whole entry, looked up): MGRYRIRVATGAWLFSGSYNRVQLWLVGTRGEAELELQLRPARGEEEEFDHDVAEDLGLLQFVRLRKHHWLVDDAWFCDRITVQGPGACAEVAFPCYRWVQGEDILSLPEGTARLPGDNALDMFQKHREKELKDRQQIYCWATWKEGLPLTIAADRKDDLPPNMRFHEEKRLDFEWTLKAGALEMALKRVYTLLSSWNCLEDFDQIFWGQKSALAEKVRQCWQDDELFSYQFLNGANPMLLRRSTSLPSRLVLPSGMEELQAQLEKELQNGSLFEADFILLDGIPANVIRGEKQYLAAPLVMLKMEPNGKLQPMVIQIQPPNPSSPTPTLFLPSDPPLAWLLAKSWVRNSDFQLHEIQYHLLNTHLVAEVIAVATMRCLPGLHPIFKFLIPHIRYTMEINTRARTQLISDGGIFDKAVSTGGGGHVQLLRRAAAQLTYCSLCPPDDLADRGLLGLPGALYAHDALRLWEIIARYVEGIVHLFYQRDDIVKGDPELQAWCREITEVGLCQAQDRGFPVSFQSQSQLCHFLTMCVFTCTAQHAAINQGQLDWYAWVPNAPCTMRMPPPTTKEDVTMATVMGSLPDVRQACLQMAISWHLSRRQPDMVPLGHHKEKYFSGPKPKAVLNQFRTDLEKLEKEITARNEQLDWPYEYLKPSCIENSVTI
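Hydroperoxide product was detected by ferrous iron/xylenol orange as the 573 to 405 nm absorbance ratio. Arachidonic acid at 40 uM (final) was turned over for 30 min at room temperature by 150 nM human 12hLO, pH 7.0 Hepes buffer, after 15 min compound preincubation.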
HP1b binding inh: blocks HP1-beta chromodomain binding to methylated histone tails; AlphaScreen HP1-beta / biotin-H3K9me3 peptide binding; Potency, µM (top dose mostly 114 µM), inactives show at the highest dose activity change, negative = inhibition, actives largely listed as inhibitors; 390,000 tested, 0.56% active; AID 540317; note: nearly all actives have a fitted effect of over 70% in size
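HP1-beta protein (50 nM final) preincubated 30 min at room temperature with biotinylated H3(1-18)K9me3 peptide (50 nM) in PBS pH 7.4, 0.01% Tween-20, then compound added for 30 min. AlphaScreen streptavidin donor/nickel chelate acceptor beads (10 ug/mL final), 30 min dark, luminescence read.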
BAZ2B inh: blocks human BAZ2B; Q9UIF8; AlphaScreen BAZ2B-H3K14Ac peptide displacement; Potency, µM (doses to about 114 µM), for the others: at the top dose activity change, negative = inhibition, hits mostly inhibitors; 360,000 tested, 4.4% active; AID 504333; note: % is set by controls: 0 for no effect and ±100 for the full control effect; nearly all actives have a fitted effect of over 60% in size
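Compounds, titrated to a top concentration of 110 uM, were incubated 30 min at room temperature with preformed BAZ2B/acetyl-K14 H3 peptide complex (50 nM each). Proximity signal was measured by AlphaScreen after 20 min with beads.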
JMJD2A Tudor inh: JMJD2A Tudor domain (human) inhibition | O75164 | AID 504339 | Potency, µM (titrated, usually from 114 µM), for inactives: at the highest dose activity change, negative = inhibition, actives largely listed as inhibitors | 390,000 tested, 4.4% active | AlphaScreen JMJD2A-Tudor / H3K4me3 peptide binding; note: % is set by controls: 0 for no effect and ±100 for the full control effect; nearly all actives have a fitted effect of over 50% in size
G9a inh: blocks human histone lysine methyltransferase G9a. Q96KQ7. G9a H3K9 monomethylation, AlphaScreen, 2 h. Potency, µM (highest dose often 102 µM), inactives show at the highest dose activity, negative = inhibition, actives largely listed as inhibitors. 350,000 tested, 8.8% active; note: % is set by controls: 0 for no effect and ±100 for the full control effect; nearly all actives have a fitted effect of over 75% in size
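Quantitative HTS format: methyltransferase activity on a biotin-tagged H3K9 peptide is measured by AlphaScreen, using a rabbit anti-monomethyl-H3K9 antibody with streptavidin donor and anti-IgG acceptor beads. Final levels are 20 nM enzyme, 500 nM peptide, 20 uM SAM; 2 h RT.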
Sfp inh: Sfp phosphopantetheinyl transferase inhibition | Q9F4F7 | Biochemical Sfp PPTase activity, qHTS | Potency, µM, for inactives: largest response in the series, negative = inhibition, hits mostly inhibitors | 310,000 tested, 3.5% active | AID 1490;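 note: the enzyme is Sfp with the accession as filed and its product quenches rhodamine fluorescence; 0% = enzyme reaction without inhibitor and -100% = no enzyme wells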
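Buffer: 50 mM Hepes-Na pH 7.6, 10 mM MgCl2, 0.01% Nonidet P-40, 0.01% BSA. Enzyme 15 nM, pre-exposed to compound 15 min; substrates then added and fluorescence change tracked over 30 min.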
The depositor's hits bear a star; ? = inconclusive; · = no result shown; ! = a repeat was not active; [ ] = remark or other dose. Compounds with a hit are over-represented: about 8.7% of the library has one in this group of screens. Calls come from the whole dose curve; as a rule, active = well fitted curve in the direction sought with a large enough effect; inconclusive = small, poorly fitted or top-dose-only effect, or another doubt; inactive = no such curve, though single readings can be large; an effect the other way counts as inactive or inconclusive. Potency is the fitted concentration of half-maximal effect.

SMILES | 12-LOX inh | HP1b binding inh | BAZ2B inh | JMJD2A Tudor inh | G9a inh | Sfp inh
O/N=C1\CCSc2ccc(F)cc21 | 138% | 40% | -8% | 3% | · | -6%
COC(=O)C1=C(C)N(c2cc(C)cc(C)c2)/C(=C/c2ccco2)C1=O | -28% | -23% | 50µM* | 79µM* | ? | ?
CN(CC(=O)Nc1ccccc1Br)CC(=O)Nc1ccccc1C(F)(F)F | 0% | 60% | 13% | -1% | 36% | 2%
O=c1c2c(-c3ccccc3)csc2nc2n1CCC2 | -35% | -20% | 9% | -19% | -36%[12.7 µM] | 32µM*
CN1CCN(C(=S)Nc2ccc(Cl)cc2)CC1 | 1% | 36% | -11% | 9% | -42% | 12%
CCOc1ccc(C(=S)N2CCCC2)cc1OCC | ? | -10% | 6% | -6% | 10µM* | 56µM*
O=C(O)c1ccc(Cl)cc1Nc1nc2cc(Cl)ccc2o1 | 8.9µM* | -3% | -4% | -23% | -43% | 7%
Cc1ccc(C)c(SCC(=O)OCC(=O)c2ccco2)c1 | 40µM* | ? | 50µM* | 79µM* | ? | -4%
COCc1nnc(NC(=O)C2CCN(C(=O)c3ccco3)CC2)s1 | -15% | -16% | -2% | 13% | 13µM* | 50µM*
CC(=O)Oc1ccc(C(=O)NCCc2ccccc2)cc1 | 2% | 32% | -4% | -6% | -6% | 15%
Cn1ncc(S(=O)(=O)Cc2ccccc2)c(Cl)c1=O | 14µM* | -25% | ? | -28% | · | 6.3µM*
COc1ccc(N2CCN(C(=O)C3Cc4ccccc4CN3C(=O)c3ccccc3)CC2)cc1 (stereo not drawn) | 1% | -12% | ? | -35% | 50µM* | 14%
CCOC(=O)c1ccc(-n2c(CCC(=O)O)ccc2-c2ccc(F)cc2)cc1 | ? | 2% | -36% | -35% | 45µM* | -2%
COc1ccc(NC2=N[C@H]3[C@@H](O)[C@H](O)C[C@H](C(=O)NCc4ccccc4OC)[C@H]3S2)cc1 | 17% | · | · | · | · | ·
OCc1ccnc2c(O)cccc12 | -19% | -4% | 1.4µM* | 13µM* | -7%[2.33 µM] | 3%
CC(=O)Nc1ccc2c(c1)ncn2-c1ccccc1 | 0% | 24% | -9% | -12% | ? | -15%
Cc1nn(C(C)C(=O)N/N=C/c2ccc(N(C)C)cc2)c(C)c1[N+](=O)[O-] (stereo not drawn) | 109% | -2% | ? | ? | 56µM* | -12%
c1ccc(-c2cnc(-c3ccccn3)nn2)cc1 | -1% | 27% | · | 14µM* | · | ·
CCn1c(Cn2nnc(-c3cccc(F)c3)n2)nc2cc(S(=O)(=O)N3CCCCC3)ccc21 | 12% | · | · | · | · | ·
O=C(NC1CCCCC1)C1CCN(C(=O)N2CC3CC(C2)[C@H]2CCCC(=O)N2C3)CC1 (stereo partly drawn) | 32% | · | · | · | · | ·
CCOC(=O)c1c(C)[nH]c(N=Nc2cccc(OC)c2)c1C | -9% | 50µM* | 22µM* | 28µM* | 32µM* | ?
O=C(CNc1cccc2ccccc12)N/N=C/c1cccc(Oc2ccccc2)c1 | 8% | -5% | ? | ? | 10µM* | -4%
Cc1oc(-c2nc(C#N)c(NCCCN(C)C)o2)cc1S(=O)(=O)N1CCCC1 | -6% | · | · | · | · | ·
O=C(COc1ccc(Cl)cc1Cl)NNC(=S)NC(=O)c1ccco1 | ? | ? | -2% | ? | 7.9µM* | ?
Cc1cc(C)n(CC(=O)O)c(=O)c1[N+](=O)[O-] | -7% | 15% | -17% | -8% | 45µM* | 0%
SMILES | 12-LOX inh | HP1b binding inh | BAZ2B inh | JMJD2A Tudor inh | G9a inh | Sfp inh
Cc1n[nH]c(C)c1NC(=O)CN1CCN(S(=O)(=O)c2ccc(C(F)(F)F)cc2)CC1 | -69% | ? | · | 4.5µM* | · | ·
COc1cccc(C(=O)NC2CCN(c3cc(-c4ccccc4)[nH]n3)CC2)c1OC | 51% | · | · | · | · | ·
Cc1cc(=O)[nH]c(N/N=C/C2=C(N3CCOCC3)C(=C\c3ccc(Cl)cc3)/CC2)n1 | ? | -3% | 2% | -36% | 7.9µM* | 40µM*
COc1cc2c(c(OC)c1)C(c1ccccc1)C1=C(CCCC1=O)N2 (stereo not drawn) | 9% | · | · | · | · | ·
c1ccc2c(c1)CCN(C1=Nc3cccc4cccc1c34)C2 | -44% | ? | 32µM* | ? | ? | -1%
Cc1cccc(-c2noc(-c3ccco3)n2)c1 | 16% | · | · | · | · | ·
Cc1ccsc1[C@@H]1CCN(Cc2ccc(C#CC(C)(C)O)cc2)C[C@H]1O | 45µM* | · | · | · | · | ·
O=S1(=O)N=C(N/N=C/c2ccc(Br)o2)c2ccccc21 | 1% | 19% | 0% | ? | 40µM* | 1%
O=C(NCc1nc(-c2cccc(F)c2)c(-c2ccccn2)[nH]1)N1CCCC1 | 146% | · | · | · | · | ·
COc1ccc(OC)c(-c2oc3ccccc3c(=O)c2O)c1 | ? | 35% | -1% | 4% | ? | 89µM*
Cc1nc2nc(SCc3c(F)cccc3Cl)nn2c(C)c1Cc1ccccc1 | -18% | 30% | 2% | 0% | 14%[59 µM] | ·
N#CCN1C(=O)C2CCCN2c2ccc(S(=O)(=O)N3CCOCC3)cc21 (stereo not drawn) | -14% | 32% | -27% | -10% | 20µM* | ?
O=[N+]([O-])c1ccc(/C=N/Nc2cccc(Cl)c2)cc1 | 3.2µM* | · | · | · | · | ·
CCn1ncc(N2CCC(NC(=O)c3ccc(C)cc3C)CC2)cc1=O | 6% | · | · | · | · | ·
COc1ccc2ccccc2c1CN1CCN(Cc2ccccc2)CC1 | -21% | -4% | ? | -33% | ? | 13%
CCOC(=O)C1CCCN(C(=O)COC(=O)c2ccc(C#N)cc2)C1 (stereo not drawn) | -26% | 22% | -9% | 8% | ? | -5%
